From PubChem BioAssay (Tox21)
Records with an inconclusive call do not appear. The source made the active and inactive calls. Unless noted, the call rests on the fitted dose curve; in most records, active means well fitted curve in the direction sought with a large enough effect in the repeat runs; inconclusive means weak or mixed curves; inactive means no such curve, though single readings can be large; an effect the other way counts as inactive or inconclusive.

Experiments:
[1] = A CellTox Green Cytotoxicity Assay to monitor cytotoxicity in HepG2 cells - 16 hour (AID 1224876); further: nearly all actives have a fitted effect of over 45% in size
How it was run: (§1)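 Measurements at 0, 8, 16, 24, 32 and 40 h of treatment captured CellTox Green fluorescence in HepG2 cells that had been co-plated with reagent and preincubated 5 h at 37 C/5% CO2.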

[2] = qHTS RealTime-Glo MT Cell Viability Assay in HepG2 cells - 32 hour (AID 1224877); further: nearly all actives have a fitted effect of over 55% in size
How it was run: (§2)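 Luminescence read-out: viable HepG2 cells reduce a prosubstrate to a NanoLuc substrate, giving a signal proportional to live cell number. Reads taken at 0, 8, 16, 24, 32 and 40 h of compound exposure at 37 C.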

[3] = A CellTox Green Cytotoxicity Assay to monitor cytotoxicity in HepG2 cells - 24 hour (AID 1224878); further: nearly all actives have a fitted effect of over 45% in size
How it was run: as §1

[4] = A CellTox Green Cytotoxicity Assay to monitor cytotoxicity in HepG2 cells - 40 hour (AID 1224879); further: nearly all actives have a fitted effect of over 40% in size
How it was run: as §1

[5] = A CellTox Green Cytotoxicity Assay to monitor cytotoxicity in HEK293 cells - 32 hour (AID 1224881); further: nearly all actives have a fitted effect of over 40% in size
How it was run: (§3)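 Tox21 screen in HEK293: membrane-impermeant cyanine dye fluoresces on binding dead-cell DNA; compound pinned 5 h post-seeding, plates held at 37 C, signal read repeatedly through 40 h.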

[6] = A CellTox Green Cytotoxicity Assay to monitor cytotoxicity in HepG2 cells - 0 hour (AID 1224882); further: nearly all actives have a fitted effect of over 35% in size
How it was run: as §1

[7] = A CellTox Green Cytotoxicity Assay to monitor cytotoxicity in HepG2 cells - 32 hour (AID 1224883); further: nearly all actives have a fitted effect of over 50% in size
How it was run: as §1

[8] = A CellTox Green Cytotoxicity Assay to monitor cytotoxicity in HEK293 cells - 8 hour (AID 1224884); further: nearly all actives have a fitted effect of over 35% in size
How it was run: as §3

[9] = qHTS RealTime-Glo MT Cell Viability Assay in HepG2 cells - 16 hour (AID 1224885); further: nearly all actives have a fitted effect of over 50% in size
How it was run: as §2

[10] = qHTS RealTime-Glo MT Cell Viability Assay in HEK293 cells - 24 hour (AID 1224886); further: top concentration of the series differs between compounds; nearly all actives have a fitted effect of over 50% in size
How it was run: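 Nonlytic real-time viability readout: viable cells convert prosubstrate to NanoLuc substrate, giving luminescence proportional to live cell number. HEK293, 600 cells/well, compound added after 5 h, continuous culture at 37 C.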

[11] = qHTS RealTime-Glo MT Cell Viability Assay in HEK293 cells - 8 hour (AID 1224887); further: top concentration of the series differs between compounds; nearly all actives have a fitted effect of over 50% in size
How it was run: (§4)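 HEK293 + NanoLuc + prosubstrate, 600 cells/well; 5 h, 37 C/5% CO2; compound 23 nL in DMSO by pintool; 37 C; luminescence read at 0, 8, 16, 24, 32 and 40 h time points.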

[12] = A CellTox Green Cytotoxicity Assay to monitor cytotoxicity in HEK293 cells - 16 hour (AID 1224888); further: nearly all actives have a fitted effect of over 35% in size
How it was run: as §3

[13] = qHTS RealTime-Glo MT Cell Viability Assay in HepG2 cells - 0 hour (AID 1224889); further: nearly all actives have a fitted effect of over 50% in size
How it was run: as §2

[14] = A CellTox Green Cytotoxicity Assay to monitor cytotoxicity in HepG2 cells - 8 hour (AID 1224890); further: nearly all actives have a fitted effect of over 45% in size
How it was run: as §1

[15] = qHTS assay to identify small molecule antagonists of the estrogen receptor alpha (ER-alpha) signaling pathway using the BG1 cell line in the presence of 0.1 nM 17-beta-estradiol - cell viability counter screen (AID 1259241); further: nearly all actives have a fitted effect of over 40% in size
How it was run: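 Cells were plated and left 24 hr, compounds in DMSO were pinned in, 17beta-estradiol was added to 0.1 nM final, and after 22 hr CellTiter-Fluor reagent was added for 30 min before fluorescence was read.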

[16] = qHTS assay to identify small molecule antagonists of the androgen receptor (AR) signaling pathway using the MDA cell line in the presence of 0.5 nM R1881 - cell viability counter screen (AID 1259242); further: nearly all actives have a fitted effect of over 45% in size
How it was run: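 Concentration-response screen of compounds for toxicity in MDA-kb2 reporter cells: 16 hr at 37C with 0.5 nM R1881, endpoint live-cell protease fluorescence measured in the reporter wells.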

[17] = biological target: Androgen receptor (Homo sapiens) (UniProt P10275); test: qHTS assay to identify small molecule antagonists of the androgen receptor (AR) signaling pathway using the MDA cell line in the presence of 0.5 nM R1881 (AID 1259243); further: nearly all actives have a fitted effect of over 50% in size
Androgen receptor (Homo sapiens), sequence (P10275 whole entry, looked up): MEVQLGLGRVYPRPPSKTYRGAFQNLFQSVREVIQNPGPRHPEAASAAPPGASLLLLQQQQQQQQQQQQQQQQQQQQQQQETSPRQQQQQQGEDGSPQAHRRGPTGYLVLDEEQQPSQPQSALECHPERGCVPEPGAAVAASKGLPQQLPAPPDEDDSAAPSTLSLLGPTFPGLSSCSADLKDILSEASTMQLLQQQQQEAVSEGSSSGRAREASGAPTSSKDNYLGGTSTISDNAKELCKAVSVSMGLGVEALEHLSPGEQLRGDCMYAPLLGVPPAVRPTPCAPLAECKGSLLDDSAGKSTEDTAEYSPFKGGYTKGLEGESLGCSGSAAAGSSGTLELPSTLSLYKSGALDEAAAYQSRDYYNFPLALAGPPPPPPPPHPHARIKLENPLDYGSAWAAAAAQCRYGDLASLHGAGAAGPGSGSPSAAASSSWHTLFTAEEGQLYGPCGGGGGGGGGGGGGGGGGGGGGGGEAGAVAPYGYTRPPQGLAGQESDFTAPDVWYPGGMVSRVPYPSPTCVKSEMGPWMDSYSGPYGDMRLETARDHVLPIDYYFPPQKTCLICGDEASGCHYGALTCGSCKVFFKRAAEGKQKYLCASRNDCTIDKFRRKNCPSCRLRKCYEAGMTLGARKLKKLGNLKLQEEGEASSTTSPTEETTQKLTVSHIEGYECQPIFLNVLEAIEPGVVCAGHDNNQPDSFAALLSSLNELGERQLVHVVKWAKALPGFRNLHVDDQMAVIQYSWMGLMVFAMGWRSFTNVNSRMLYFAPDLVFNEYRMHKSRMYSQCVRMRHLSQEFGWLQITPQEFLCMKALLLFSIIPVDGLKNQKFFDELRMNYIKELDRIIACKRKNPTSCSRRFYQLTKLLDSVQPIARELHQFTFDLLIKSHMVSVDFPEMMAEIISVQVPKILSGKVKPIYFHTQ
How it was run: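 With R1881 held at 0.5 nM (final), compound effects on MMTV-luciferase expression in MDA-kb2 cells were scored by luminescence after a 16 hr, 37C incubation.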

[18] = qHTS assay to identify small molecule phospholipidosis (PLD) inducers (AID 1259344; active means well fitted curve in the direction sought with a large enough effect; an effect the other way counts as inactive or inconclusive)
How it was run: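 Phospholipid accumulation was scored by imaging: fixed, Hoechst-counterstained HepG2 cells stained with LipidTOX Red after 24 h compound exposure at 37 C. Read-outs were pit count and pit intensity per well or per cell, with amiodarone and DMSO controls.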

[19] = biological target: Estrogen receptor (Homo sapiens) (UniProt P03372); test: qHTS assay to identify small molecule antagonists of the estrogen receptor alpha (ER-alpha) signaling pathway using the BG1 cell line in the presence of 0.1 nM 17-beta-estradiol (AID 1259244); further: nearly all actives have a fitted effect of over 50% in size
Estrogen receptor (Homo sapiens), sequence (P03372 whole entry, looked up): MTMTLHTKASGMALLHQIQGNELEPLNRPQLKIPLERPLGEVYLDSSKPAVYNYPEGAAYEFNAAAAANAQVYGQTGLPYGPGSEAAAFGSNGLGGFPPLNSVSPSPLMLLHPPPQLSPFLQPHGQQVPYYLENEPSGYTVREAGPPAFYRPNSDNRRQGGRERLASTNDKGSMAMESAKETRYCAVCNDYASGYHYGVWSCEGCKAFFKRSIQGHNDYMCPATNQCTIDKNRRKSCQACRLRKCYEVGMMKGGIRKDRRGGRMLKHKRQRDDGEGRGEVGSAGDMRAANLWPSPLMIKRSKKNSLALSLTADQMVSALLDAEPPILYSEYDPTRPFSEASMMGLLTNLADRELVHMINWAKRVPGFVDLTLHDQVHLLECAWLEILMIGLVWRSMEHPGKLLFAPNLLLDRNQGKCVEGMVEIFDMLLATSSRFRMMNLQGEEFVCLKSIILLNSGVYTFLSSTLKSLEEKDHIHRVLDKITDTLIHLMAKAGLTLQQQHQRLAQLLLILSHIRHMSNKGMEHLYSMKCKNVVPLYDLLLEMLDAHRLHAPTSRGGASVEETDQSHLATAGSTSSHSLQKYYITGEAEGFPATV
How it was run: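 Compounds were tested against 0.1 nM (final) 17beta-estradiol in VM7Luc4E2 cells, which express full-length ER-alpha and an ERE-luciferase reporter; luminescence was recorded following 22 h exposure.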

[20] = qHTS RealTime-Glo MT Cell Viability Assay in HEK293 cells - 0 hour (AID 1224880)
How it was run: as §4
On the % scale 0 is the no-effect control and ±100 the full control effect.

Cc1ncc([N+](=O)[O-])n1CC(O)CCl (centres undefined)
inactive: Potency [1] | outcome [2] | Potency [3] | Potency [4] | Potency [5] | Potency [6] | Potency [7] | Potency [8] | outcome [9] | Potency [10] | Potency [11] | Potency [12] | Potency [13] | Potency [14] | Potency [15] | Potency [16] | outcome [17] | outcome [18]

CC(=O)OC(C)(C)Cc1ccccc1
inactive: Potency [1] | outcome [2] | Potency [3] | Potency [4] | Potency [5] | Potency [6] | Potency [7] | Potency [8] | outcome [9] | Potency [10] | Potency [11] | Potency [12] | Potency [13] | Potency [14] | Potency [15] | Potency [16]

Cc1ccc(S(=O)(=O)NC(=O)NC2CCCCCCC2)cc1
inactive: Potency [1] | outcome [2] | Potency [3] | Potency [4] | Potency [5] | Potency [6] | Potency [7] | Potency [8] | outcome [9] | Potency [10] | Potency [11] | Potency [12] | Potency [13] | Potency [14] | Potency [15] | Potency [16] | outcome [18]

NS(=O)(=O)c1ccccc1OC(F)(F)F
inactive: Potency [1] | outcome [2] | Potency [3] | Potency [4] | Potency [5] | Potency [6] | Potency [7] | Potency [8] | outcome [9] | Potency [10] | Potency [11] | Potency [12] | Potency [13] | Potency [14] | Potency [15]

CC(Cl)COP(=O)(OCC(C)Cl)OCC(C)Cl (centres undefined)
inactive: Potency [1] | outcome [2] | Potency [3] | Potency [4] | Potency [5] | Potency [6] | Potency [7] | Potency [8] | outcome [9] | Potency [10] | Potency [11] | Potency [12] | Potency [13] | Potency [14] | Potency [15] | Potency [16]

NC(=O)NC(=O)Cc1ccccc1
inactive: Potency [1] | outcome [2] | Potency [3] | Potency [4] | Potency [5] | Potency [6] | Potency [7] | Potency [8] | outcome [9] | Potency [10] | Potency [11] | Potency [12] | Potency [13] | Potency [14] | Potency [15] | Potency [16] | Potency [19] | outcome [18]

Cc1nc2ccccc2c(=O)o1
inactive: Potency [1] | outcome [2] | Potency [3] | Potency [4] | outcome [20] | Potency [6] | Potency [7] | outcome [9] | Potency [10] | Potency [11] | Potency [12] | Potency [13] | Potency [14] | Potency [15] | Potency [16] | Potency [19]

O=CO
inactive: cytotoxicity increase [1] -13.8% [at 6.97 µM] | activity change, negative = cytotoxic [2] 7.5% [at 6.97 µM] | cytotoxicity [3] -17.2% [at 6.97 µM] | cytotoxicity increase [4] -21.3% [at 6.97 µM] | activity change, negative = cytotoxicity [20] 3.48% [at 6.97 µM] | cytotoxicity [6] -9.11% [at 6.97 µM] | cytotoxicity increase [7] -19.2% [at 6.97 µM] | activity change, negative = cytotoxic [9] -5.47% [at 6.97 µM] | activity change, negative = cytotoxicity [10] 1.22% [at 6.97 µM] | activity change, negative = cytotoxicity [11] 8.18% [at 6.97 µM] | activity change, negative = cytotoxicity [13] -14.6% [at 6.97 µM] | cytotoxicity increase [14] -4.28% [at 6.97 µM] | activity change, negative = cytotoxicity [15] -0.2% [at 8.39 µM] | viability change, negative = cytotoxic [16] 2.31% [at 8.39 µM]

CC(C)(C)NCCO
inactive: Potency [1] | outcome [2] | Potency [3] | Potency [4] | outcome [20] | Potency [5] | Potency [6] | Potency [7] | outcome [9] | Potency [10] | Potency [11] | Potency [12] | Potency [13] | Potency [14] | Potency [15] | Potency [19]

Cc1ccc(C(=O)C(=O)O)cc1C
inactive: Potency [1] | outcome [2] | Potency [3] | Potency [4] | outcome [20] | Potency [6] | Potency [7] | Potency [8] | outcome [9] | Potency [10] | Potency [11] | Potency [12] | Potency [13] | Potency [14] | Potency [15]

CCC1COC(=O)O1 (centres undefined)
inactive: Potency [1] | outcome [2] | Potency [3] | Potency [4] | Potency [5] | Potency [6] | Potency [7] | Potency [8] | outcome [9] | Potency [10] | Potency [11] | Potency [12] | Potency [13] | Potency [14] | Potency [15] | Potency [16]

COc1cc2c(Nc3ccc(Br)cc3F)ncnc2cc1OCC1CCN(C)CC1
inactive: Potency [1] | outcome [2] | Potency [3] | Potency [4] | outcome [20] | Potency [5] | Potency [6] | Potency [7] | outcome [9] | Potency [10] | Potency [11] | Potency [12] | Potency [13] | outcome [18]

FC(F)(F)/C(=N\OCC1OCCO1)c1ccc(Cl)cc1
inactive: Potency [1] | outcome [2] | Potency [3] | Potency [4] | Potency [5] | Potency [6] | Potency [7] | Potency [8] | outcome [9] | Potency [10] | Potency [11] | Potency [12] | Potency [13] | Potency [14] | Potency [15] | Potency [16] | Potency [19]

O=C(O)c1ccccc1C(=O)OCc1ccccc1
inactive: Potency [1] | outcome [2] | Potency [3] | Potency [4] | Potency [5] | Potency [6] | Potency [7] | Potency [8] | outcome [9] | Potency [10] | Potency [11] | Potency [12] | Potency [13] | Potency [14] | Potency [15] | Potency [16] | outcome [17] | Potency [19]

CC(=O)OCCCc1ccccc1
inactive: Potency [1] | outcome [2] | Potency [3] | Potency [4] | Potency [5] | Potency [6] | Potency [7] | Potency [8] | outcome [9] | Potency [10] | Potency [11] | Potency [12] | Potency [13] | Potency [14] | Potency [15]

Nc1ccnc(=O)[nH]1
inactive: Potency [1] | outcome [2] | Potency [3] | Potency [4] | outcome [20] | Potency [5] | Potency [6] | Potency [7] | outcome [9] | Potency [10] | Potency [11] | Potency [12] | Potency [13] | Potency [14] | Potency [15] | Potency [16] | outcome [17] | Potency [19]
